Assay results from PubChem BioAssay AID1159580 (chemical genetic matrix, 2015).
Values joined by “and” are separate entries in the source; they are usually repeats but may differ in a detail not shown here. Equal entries are not always repeated. Among all 5,500 compounds or so, about 2,000 (36%) were called active. Inconclusive results (about 18%) are left out. Cut-off read from the data, not from the text of the source: active = normalized growth mostly below about 0.91 (no sharp cut-off); inconclusive = no clear call, values can overlap the other calls; inactive = mostly above about 0.92. This is one part of the list.

Assay: chemical genetic growth profiling, strain panel (AID 1159580);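 note: tested at 20 µM; growth read once vehicle control cultures reached saturation at 30 °C; 1 = growth at the plate median or of vehicle wells; lower values mean less growth of the strain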
Conditions: S. cerevisiae deletion strains, growth OD

Measured: normalized growth

CN(C)CCCO[C@H]1[C@@H](C(O)CO)OC2OC(C)(C)O[C@@H]21 (some centres not stated)
inactive: locus YAL013W, strain DEP1, stronger effect = lower value 0.928 | locus YAL021C, strain ccr4, stronger effect = lower value 1 | locus YAL026C, strain drs2, stronger effect = lower value 0.98 | locus YAL030W, strain snc1, stronger effect = lower value 0.98 | locus YBL061C, strain skt5, stronger effect = lower value 0.98 | locus YBR009C, strain hhf1, stronger effect = lower value 0.985 | locus YBR021W, strain FUR4, stronger effect = lower value 0.953 | locus YBR023C, strain chs3, stronger effect = lower value 0.98 | locus YBR171W, strain sec66, stronger effect = lower value 0.964 | locus YBR229C, strain ROT2, stronger effect = lower value 0.993 | locus YBR231C, strain swc5, stronger effect = lower value 0.992 | locus YBR279W, strain paf1, stronger effect = lower value 1.01 | locus YCL011C, strain gbp2, stronger effect = lower value 0.956 | locus YCL016C, strain dcc1, stronger effect = lower value 0.973 | locus YCL029C, strain bik1, stronger effect = lower value 0.984 | locus YCL061C, strain MRC1, stronger effect = lower value 0.987 | locus YCL069W, strain vba3, stronger effect = lower value 0.996 | locus YCR088W, strain abp1, stronger effect = lower value 0.994 | locus YDL005C, strain med2, stronger effect = lower value 0.995 | locus YDL035C, strain GPR1, stronger effect = lower value 0.946 | locus YDL040C, strain nat1, stronger effect = lower value 0.995 | locus YDL074C, strain BRE1, stronger effect = lower value 0.871 | locus YDL101C, strain DUN1, stronger effect = lower value 0.994 | locus YDL134C, strain PPH21, stronger effect = lower value 0.991 | locus YDL185W, strain tfp1, stronger effect = lower value 0.98 | locus YDL192W, strain arf1, stronger effect = lower value 0.966 | locus YDR001C, strain nth1, stronger effect = lower value 0.968 | locus YDR069C, strain doa4, stronger effect = lower value 0.989 | locus YDR101C, strain arx1, stronger effect = lower value 0.981 | locus YDR137W, strain rgp1, stronger effect = lower value 0.963 | locus YDR150W, strain NUM1, stronger effect = lower value 0.995 | locus YDR159W, strain sac3, stronger effect = lower value 0.982 | locus YDR162C, strain NBP2, stronger effect = lower value 1.08 | locus YDR195W, strain ref2 0.995 | locus YDR297W, strain sur2, stronger effect = lower value 0.992 | locus YDR318W, strain mcm21, stronger effect = lower value 0.933 | locus YDR334W, strain swr1, stronger effect = lower value 0.938 | locus YDR335W, strain msn5, stronger effect = lower value 0.981 | locus YDR388W, stronger effect = lower value 0.989 | locus YDR392W, strain spt3, stronger effect = lower value 0.921 | locus YDR502C, strain sam2, stronger effect = lower value 0.937 | locus YEL003W, strain gim4, stronger effect = lower value 0.98 | locus YEL037C, strain rad23, stronger effect = lower value 0.977 | locus YEL061C, strain CIN8 (second series), stronger effect = lower value 0.975 | locus YEL061C, strain CIN8, stronger effect = lower value 0.993 | locus YER015W, strain faa2, stronger effect = lower value 0.991 | locus YER016W, strain bim1, stronger effect = lower value 0.999 | locus YER110C, stronger effect = lower value 0.946 | locus YER111C, strain swi4, stronger effect = lower value 0.986 | locus YER155C, strain BEM2 (second series), stronger effect = lower value 0.98 | locus YER155C, strain BEM2, stronger effect = lower value 1 | locus YER167W, strain BCK2, stronger effect = lower value 0.915 | locus YFR010W, strain ubp6, stronger effect = lower value 0.971 | locus YGL078C, strain dbp3, stronger effect = lower value 1 | locus YGL167C, strain pmr1, stronger effect = lower value 0.984 | locus YGL173C, strain kem1, stronger effect = lower value 0.964 | locus YGL227W, strain vid30, stronger effect = lower value 0.987 | locus YGL240W, strain doc1, stronger effect = lower value 1 | locus YGL248W, strain PDE1, stronger effect = lower value 0.977 | locus YGL253W, strain hxk2, stronger effect = lower value 0.996 | locus YGR078C, strain PAC10, stronger effect = lower value 0.907 | locus YGR135W, strain pre9, stronger effect = lower value 0.929 | locus YGR252W, strain gcn5, stronger effect = lower value 0.849 | locus YHR013C, strain ard1, stronger effect = lower value 0.973 | locus YHR027C, strain rpn1, stronger effect = lower value 0.968 | locus YHR030C, strain SLT2, stronger effect = lower value 0.984 and 0.969 | locus YHR079C, strain IRE1 (second series), stronger effect = lower value 0.977 | locus YHR079C, strain IRE1, stronger effect = lower value 0.984 | locus YHR094C, strain hxt1, stronger effect = lower value 0.986 | locus YHR129C, strain ARP1, stronger effect = lower value 0.963 | locus YHR142W, strain chs7, stronger effect = lower value 0.946 | locus YHR200W, strain rpn10, stronger effect = lower value 0.948 | locus YIL066C, strain RNR3, stronger effect = lower value 0.951 | locus YIL073C, strain SPO22, stronger effect = lower value 0.932 | locus YIL125W, strain kgd1, stronger effect = lower value 0.993 | locus YIR030C, strain dcg1, stronger effect = lower value 0.986 | locus YJL092W, strain hpr5, stronger effect = lower value 0.987 | locus YJL095W, strain BCK1 (second series), stronger effect = lower value 0.993 | locus YJL095W, strain BCK1, stronger effect = lower value 0.883 and 0.978 | locus YJL115W, strain asf1, stronger effect = lower value 0.963 | locus YJL129C, strain trk1, stronger effect = lower value 1.01 | locus YJL134W, strain LCB3, stronger effect = lower value 0.993 | locus YJL154C, strain vps35, stronger effect = lower value 0.966 | locus YJL164C, strain tpk1, stronger effect = lower value 0.998 | locus YJL166W, strain qcr8, stronger effect = lower value 0.969 | locus YJL168C, strain set2, stronger effect = lower value 0.985 | locus YJL187C, strain SWE1 (second series), stronger effect = lower value 0.989 | locus YJL187C, strain SWE1, stronger effect = lower value 0.994 | locus YJR066W, strain TOR1, stronger effect = lower value 0.97
active: locus YGL086W, strain mad1, stronger effect = lower value 0.926 | locus YGR229C, strain SMI1, stronger effect = lower value 0.8 | locus YJR043C, strain POL32, stronger effect = lower value 0.85
